Reference: PubChem BioAssay (NCI)
Compounds without any hit were thinned out: in the full panel of roughly 79,000, 15% have a hit. Rule as the data show it: active = growth inhibition above about 70%; inactive = the rest.

How the values were obtained:
[1] = NCI Yeast Anticancer Drug Screen. Data for the rad50 strain (AID 155);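 also: 0% = growth of vehicle-only cultures of the same strain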; conditions: S. cerevisiae rad50 strain growth inhibition, stronger effect = higher value; at 50.0 µM unless noted
How it was run: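 Relative growth inhibition (compound vs vehicle) was measured in yeast with a defined repair-gene alteration.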

[2] = NCI Yeast Anticancer Drug Screen. Data for the mec2-1 strain (AID 157); conditions: S. cerevisiae mec2-1 strain, stronger effect = higher value; at 50.0 µM unless noted
How it was run: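 Readout is yeast growth inhibition, normalised to vehicle-treated controls, in the mec2-1 strain exposed to compound.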

[3] = NCI Yeast Anticancer Drug Screen. Data for the sgs1 mgt1 strain (AID 161);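 also: 0% = growth of cultures given vehicle only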; conditions: S. cerevisiae sgs1 mgt1 strain, stronger effect = higher value; at 50.0 µM unless noted
How it was run: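 Yeast cells carrying a defined DNA-repair defect were exposed to test compounds. Growth inhibition was measured relative to vehicle-treated controls.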

[4] = NCI Yeast Anticancer Drug Screen. Data for the cln2 rad14 strain (AID 165);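 also: 0% = growth equal to vehicle treated cultures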; conditions: S. cerevisiae cln2 rad14 strain, stronger effect = higher value; at 50.0 µM unless noted
How it was run: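 Relative to vehicle controls, growth inhibition of compound-treated cln2 rad14 yeast was recorded.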

[5] = NCI Yeast Anticancer Drug Screen. Data for the bub3 strain (AID 167); conditions: S. cerevisiae bub3 mutant strain, stronger effect = higher value; at 50.0 µM unless noted
How it was run: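 Screening used yeast with an engineered genetic alteration affecting cell cycle control. Compound-exposed cultures were compared with vehicle cultures, and reduced growth was taken as inhibition.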

[6] = NCI Yeast Anticancer Drug Screen. Data for the mlh1 rad18 strain (AID 175); conditions: S. cerevisiae mlh1 rad18 strain growth inhibition, stronger effect = higher value; at 50.0 µM unless noted
How it was run: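 Test agents were incubated with a yeast strain of defined genotype (DNA damage repair defect). Inhibition of growth was derived by comparison with vehicle-exposed cultures.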

Measured: growth inhibition

Cn1c2ccc3cc2c(=S)c2cc(ccc21)OCCOCCOCCOCCOCCO3
inactive: [1] 32.1% | [2] -16% | [3] 0.65% | [4] -17% | [5] -13.3% | [6] 9.85%

CCOC(=O)C(C)NC(=O)c1ccccc1 (centres undefined)
inactive: [1] 0.25% | [2] -8.5% | [3] -14.6% | [4] -52.2% | [5] 5.5% | [6] 0.75%

COc1ccc2oc3c(OC)c(OC)c(OC)cc3c(=O)c2c1
inactive: [1] -11.3% | [2] -21.6% | [3] -4.95% | [4] 6% | [5] 12.6% | [6] -15.8%

CCCCCCCSCC(=O)OCC
inactive: [1] -12.6% | [2] -19.8% | [3] -22.5% | [4] 7.2% | [5] -6.5% | [6] -5.75%

O=C(Nc1ccccc1)C12CCC(CC1Br)C2 (centres undefined)
inactive: [1] 4.95% | [2] -9.25% | [3] -9.7% | [4] 7.6% | [5] 1.75% | [6] 14.2%

COc1cc2c(cc1OC)C(c1c(-c3c(Cl)cccc3Cl)noc1C)=NCC2
inactive: [1] -3.8% | [2] -14.9% | [3] -11.8% | [4] 19.8% | [5] 3.2% | [6] -4.25%

C=C1C(=O)OCC1C(=O)OCC (centres undefined)
inactive: [1] 9.35% | [2] 7.7% | [3] -0.35% | [4] 3.35% | [5] -24.8% | [6] 14.2%

CCCCCCCOC(=O)CO
inactive: [1] 22.4% | [2] 6.65% | [3] 16.2% | [4] 16.9% | [5] 1.95% | [6] 19.4%

c1nc2c([nH]1)CCNC2c1ccc(C2NCCc3[nH]cnc32)cc1 (centres undefined)
inactive: [1] 1.65% | [2] -1.65% | [3] 1.3% | [4] -38.9% | [5] -14.1% | [6] -2.95%

COc1ccc(O)c2c1C(=O)CCCC2=O
inactive: [1] 3.65% | [2] -0.75% | [3] 6.35% | [4] -4.6% | [5] 4.05% | [6] 0.7%

COc1cccc(NC(=O)NCCCl)c1OC
inactive: [1] -1.2% | [2] 11.8% | [3] 11.6% | [4] 41% | [5] -3.8% | [6] 22.4%

CC1CCCN2C(=O)CN(c3ccccc3)CC(=O)N12 (centres undefined)
inactive: [1] 13.6% | [2] 2.45% | [3] -4.7% | [4] 14.9% | [5] 5.35% | [6] 1.95%

O=C(CC1C(=O)Nc2ccccc2S1=O)Nc1cc(Cl)ccc1Cl (centres undefined)
inactive: [1] -14.9% | [2] -24.2% | [3] 3.1% | [4] 8.15% | [5] -4.6% | [6] -6.1%

COC(=O)c1cc(OCC#CC#CCOc2ccc(O)c(C(=O)OC)c2)ccc1O
inactive: [1] 3% | [2] -5.8% | [3] 9.65% | [4] -1.2% | [5] -4.15% | [6] 14.1%

COc1ccc(C(=O)NNC(=O)c2cccc3ccccc23)cc1
inactive: [1] 21.8% | [2] -9.75% | [3] 9.7% | [4] 5.8% | [5] 16.6% | [6] -3.6%

COCC(Br)C(OC)OC (centres undefined)
inactive: [1] 37.5% | [2] 9.1% | [3] 58.9% | [4] -1.05% | [5] 5.75% | [6] 68.3%

C=CC(=O)NC12CC3CC(CC(C3)C1)C2
inactive: [1] -4.45% | [2] -0.3% | [3] -8.1% | [4] -23.9% | [5] -15.6% | [6] 0.05%

CN(C(=O)Cc1ccccc1)n1cn[n+](CC(=O)OC(C)(C)C)c1
inactive: [1] -3.65% | [2] -13.6% | [3] -12.4% | [4] -8.35% | [5] -24.6% | [6] -23.6%

CN(C)CCC(C#N)c1ccccc1 (centres undefined)
inactive: [1] -18.6% | [2] -15.6% | [3] -2.7% | [4] -26.4% | [5] -3.8% | [6] -5.55%

CCN(CC)CCNC(=O)c1cc(N2CCOCC2)ccn1
inactive: [1] 23.3% | [2] 11.7% | [3] 18.5% | [4] 1.05% | [5] 30.6% | [6] 45.5%

CN(/C(=C/C(=O)c1ccccc1)C(=O)c1ccccc1)/C(=C/C(=O)c1ccccc1)C(=O)c1ccccc1
inactive: [1] -27.4% | [2] 3.2% | [3] -0.95% | [4] -5.25% | [5] -4.5% | [6] 26.8%

CC1=CC(C)(C)N(C)C(N)=N1
inactive: [1] -4.45% | [2] -3.1% | [3] -5.3% | [4] -43.2% | [5] -2.65% | [6] -1.75%

O=C1NN(C(=O)c2ccccc2)C(c2ccccc2[N+](=O)[O-])c2c1c1ccccc1n2C(=O)c1ccccc1 (centres undefined)
inactive: [1] 28.9% | [2] 5.65% | [3] 5.2% | [4] -23.4% | [5] -4.05% | [6] 14.9%

COCCCC(=O)CNC(C)C
inactive: [1] -5.05% | [2] -42.1% | [3] -8.75% | [4] -15.4% | [5] -21.1% | [6] -14.4%
